For test [1], the target named is Retinoic acid receptor RXR-alpha (Homo sapiens) (UniProt P19793). Description: qHTS assay to identify small molecule agonists of the RXR signaling pathway (AID 1159527; calls by dose curve; further: nearly all actives have a fitted effect of over 35% in size). The method, boiled down: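 Beta-lactamase reporter assay, agonist format. Engineered HEK 293T line, charcoal-stripped FBS at 2%, overnight (16 hr) exposure, fluorescence at 460 and 530 nm after 405 nm excitation.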

A short description of test [2]: qHTS assay to identify small molecule agonists of the RXR signaling pathway - cell viability counter screen (AID 1159529).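 Further: HEK 293T cells carrying an RXR-alpha UAS beta-lactamase reporter; nearly all actives have a fitted effect of over 50% in size.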 The method, boiled down:
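Same-well viability check after the LiveBLAzer FRET read: CellTiter-Glo added, luminescence measured after 30 min at room temperature. Reporter HEK 293T cells had been treated with compounds for 16 hr following a 5 hr preincubation.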
A general note: Quantitative high-throughput screening tests each substance at several concentrations.

The nature of test [3]: qHTS assay to identify small molecule antagonists of the retinoid acid receptor (RAR) signaling pathway - cell viability counter screen (AID 1159551). Further: nearly all actives have a fitted effect of over 35% in size. The gist of the method: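 ATP-based viability, C3RL4 cells, 6 h at 37 C with 1 uM final retinol co-added after compound; luminescence read 30 min post CellTiter-Glo, RT.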
Test [4] in a line: qHTS assay to identify small molecule antagonists of the retinoic acid receptor (RAR) signaling pathway (AID 1159552; further: nearly all actives have a fitted effect of over 50% in size). The method, boiled down:
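Readout: luciferase luminescence, 30 min post-reagent at RT. Setup: C3RL4 RARE reporter cells, compounds plus retinol 1 uM final, 6 hr incubation at 37 C and 5% CO2.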

Test [5] is described as follows: qHTS assay to identify small molecule agonists of the retinoic acid receptor (RAR) signaling pathway (AID 1159553). Further: potency means the concentration at half of the fitted maximal effect. The following applies: C3RL4 RARE luciferase reporter, agonist, 6 h; activation: at 73.3 µM (top of the series). The gist of the method: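 Quantitative high-throughput format: the Tox21 10K library was tested on C3RL4 RARE-luciferase cells for 6 hr at 37 C and 5% CO2, with luminescence measured after a 30 min room-temperature reagent step.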

Test [6] in a line: qHTS assay to identify small molecule antagonists of the estrogen related receptor (ERR) signaling pathway from Tox21 library - cell viability counter screen (AID 1224834). Further: nearly all actives have a fitted effect of over 30% in size. The gist of the method: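 Compounds in DMSO were pinned onto ERR cells that had been incubated for 6 h, and the plates were held at 37 C for 17.5 h. CellTiter-Fluor reagent was then added and fluorescence was measured after 30 min.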

Test [7] addresses Luciferin 4-monooxygenase (Photinus pyralis) (UniProt P08659). Description: qHTS assay to identify small molecule inhibitors of firefly luciferase (AID 1224835). Further: nearly all actives have a fitted effect of over 25% in size. Further: potency means the concentration at half of the fitted maximal effect. The gist of the method:
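Biochemical qHTS: compounds run as interplate titrations against purified firefly enzyme, with D-luciferin and ATP each at its KM concentration. Light output recorded by CCD imaging.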

Test [8] can be described thus: qHTS assay to identify small molecule agonists of the constitutive androstane receptor (CAR) signaling pathway - cell viability counter screen (AID 1224836). Further: nearly all actives have a fitted effect of over 45% in size. The gist of the method: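 Compound titrations (15 concentrations) went onto HepG2-CYP2B6-hCAR cells 4 h after seeding, alongside PK11195 at a final 0.75 uM; a 23 h, 37 C/5% CO2 incubation preceded CellTiter-Fluor viability measurement.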

Test [9] is described as follows: qHTS assay to identify small molecule antagonists of the constitutive androstane receptor (CAR) signaling pathway - cell viability counter screen (AID 1224837). Further: nearly all actives have a fitted effect of over 45% in size. The method, boiled down: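 Cells are seeded, rested 4 hr at 37 C/5% CO2, dosed with compound (15-point series) and 50 nM CITCO, incubated a further 23 hr, and then CellTiter-Fluor reagent is added before fluorescence is read. The line is HepG2 with stable hCAR and CYP2B6-2.2kb.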

The nature of test [10]: qHTS assay to identify small molecule antagonists of the estrogen related receptor signaling pathway with the pleiotropic PPARgamma coactivator (PGC) from Tox21 10K library - cell viability counter screen (AID 1224840; active means well fitted cell-killing curve with a large enough effect in the repeat runs, not every such curve was filed as active; further: nearly all actives have a fitted effect of over 40% in size). The method, boiled down: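 Cell viability is measured by CellTiter-Fluor fluorescence in PGC/ERR cells that receive compounds after a 6-hour attachment period and are then incubated 17.5 hours at 37 C.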

For test [11], the target named is Thyrotropin receptor (Homo sapiens) (UniProt P16473). The test can be described thus: qHTS assay to identify small molecule agonists of the thyroid stimulating hormone receptor (TSHR) signaling pathway (AID 1224843; calls by dose curve; further: nearly all actives have a fitted effect of over 45% in size). The gist of the method: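 HEK293/TSHR, 800 cells/well; cpd 30 min RT; add cAMP-d2 + anti-cAMP-cryptate, 1 h RT; fluorescence read on plate reader. 15-pt titration, n=3.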

A short description of test [12]: qHTS assay to identify small molecule agonists of the hypoxia (HIF-1) signaling pathway - cell viability counter screen (AID 1224844; calls by dose curve; further: nearly all actives have a fitted effect of over 50% in size). The gist of the method: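 Viability counter screen: HRE-bla ME-180 cells plated 5 hrs before compound addition, treated 17 hrs at 37C and 5% CO2, then CellTiter-Glo added after the FRET reporter read; luminescence after 30 min.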

Test [13] can be described thus: qHTS assay to identify small molecule agonists of H2AX (AID 1224845; active means well fitted activation curve with a large enough effect in the signal ratio in the repeat runs, not every such curve was filed as active; the % refers to the signal ratio). The method, boiled down:
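Wild-type CHO-K1 cells, plated overnight, exposed 3hr at 37C to 15 concentrations (0.76% DMSO final). Lysed, then HTRF anti-pH2AX (S139) cryptate and anti-H2AX-d2 antibodies, 24 hr room temperature; 665/620 nm emission read.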

Test [14] is described as follows: qHTS assay to identify small molecule agonists of the hypoxia (HIF-1) signaling pathway (AID 1224846; active means well fitted activation curve with a large enough effect in the signal ratio in the repeat runs, not every such curve was filed as active; the % refers to the signal ratio). The method, boiled down: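 Agonist mode reporter screen. ME-180 cells stably expressing bla under HRE control received test compounds in DMSO for 17 hrs (37C, 5% CO2), and beta-lactamase activity was then detected with the CCF4-AM FRET substrate.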
A short description of test [15]: qHTS assay to identify small molecule antagonists of the estrogen related receptor signaling pathway with the pleiotropic PPARgamma coactivator (PGC) from Tox21 10K library (AID 1224841; call rule not given here; further: actives are mostly falling curves and most rising ones were filed inactive; nearly all actives have a fitted effect of over 50% in size). The gist of the method: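 Cells stably carrying the PGC/ERR reporter, seeded at 2,000 per well, received pin-transferred compounds 6 h post-plating. Exposure lasted 18 h at 37 C. Signal: One-Glo luminescence.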

A short description of test [16]: qHTS assay to identify small molecule agonists of the estrogen related receptor signaling pathway with the pleiotropic PPARgamma coactivator (PGC) from Tox21 10K library (AID 1224842). Further: nearly all actives have a fitted effect of over 15% in size. The method, boiled down:
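PGC/ERR reporter cell line, 2,000 cells per well, incubated 6 h at 37 C before 23 nL compound in DMSO was added. After 18 h at 37 C, One-Glo luminescence read following 30 min at room temperature.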

Test [17] can be described thus: qHTS assay to identify small molecule agonists of H2AX - cell viability counter screen (AID 1224847; calls by dose curve; further: top concentration of the series differs between compounds; nearly all actives have a fitted effect of over 30% in size). The gist of the method: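 Read-out: CellTiter-Glo luminescence, 30 min RT. Cells: wild-type CHO-K1, 1000/well, 10% FBS, plated overnight at 37C. Treatment: 15 concentrations, 3 hr, 37C, 0.76% DMSO.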
Test [18] can be described thus: qHTS assay to identify small molecule antagonists of the estrogen related receptor (ERR) signaling pathway from Tox21 library (AID 1224848). Further: nearly all actives have a fitted effect of over 50% in size. The gist of the method: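 Compounds dissolved in DMSO are pin-transferred onto ERR reporter cells (2,000 per well) that have settled for 6 h at 37 C. Plates then incubate 18 h at 37 C before ONE-Glo luciferase reagent and a luminescence read 30 min later.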

Test [19] deals with Nuclear receptor subfamily 1 group I member 3 (Homo sapiens) (UniProt Q14994). The test can be described thus: qHTS assay to identify small molecule antagonists of the constitutive androstane receptor (CAR) signaling pathway (AID 1224838).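 Further: HepG2 cells stably expressing hCAR with CYP2B6 luciferase reporter stimulated by CITCO; nearly all actives have a fitted effect of over 40% in size.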 The gist of the method:
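Luminescence from a CYP2B6-2.2kb promoter reporter in hCAR-expressing HepG2 cells reflects CAR signaling. Cells received compounds at 15 concentrations and 50 nM CITCO (final), then incubated 24 h at 37 C/5% CO2.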

The target is the same in test [20]. The test can be described thus: qHTS assay to identify small molecule agonists of the constitutive androstane receptor (CAR) signaling pathway (AID 1224839).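 Further: HepG2 cells stably carrying human CAR and a CYP2B6 luciferase reporter; nearly all actives have a fitted effect of over 15% in size.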 The method, boiled down:
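In this screen, CAR-driven CYP2B6 promoter activity is measured by luminescence in HepG2-CYP2B6-hCAR cells after 24 h with test compounds and 0.75 uM PK11195 (final concentration).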

Each structure is given as a SMILES string. Results filed as inconclusive are left out. A number with no mark means an inactive call. Calls of active or inactive are those of the source. Unless noted, the call rests on the fitted dose curve; in most records, active means well fitted curve in the direction sought with a large enough effect in the repeat runs; inconclusive means weak or mixed curves; inactive means no such curve, though single readings can be large; an effect the other way counts as inactive or inconclusive.

Chain of Retinoic acid receptor RXR-alpha (Homo sapiens) (P19793 whole entry, looked up): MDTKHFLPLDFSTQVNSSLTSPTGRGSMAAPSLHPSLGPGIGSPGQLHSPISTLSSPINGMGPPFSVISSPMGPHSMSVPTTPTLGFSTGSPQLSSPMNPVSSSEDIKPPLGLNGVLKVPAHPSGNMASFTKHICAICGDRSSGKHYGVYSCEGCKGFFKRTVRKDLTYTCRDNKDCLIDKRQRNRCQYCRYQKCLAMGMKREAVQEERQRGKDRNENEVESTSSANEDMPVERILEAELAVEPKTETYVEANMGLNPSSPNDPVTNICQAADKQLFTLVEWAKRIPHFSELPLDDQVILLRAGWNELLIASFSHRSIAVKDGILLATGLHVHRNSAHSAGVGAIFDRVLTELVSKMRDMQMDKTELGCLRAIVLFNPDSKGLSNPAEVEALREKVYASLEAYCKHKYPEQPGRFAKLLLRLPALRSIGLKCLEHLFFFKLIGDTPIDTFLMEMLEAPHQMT
Chain of Luciferin 4-monooxygenase (Photinus pyralis) (P08659 whole entry, looked up): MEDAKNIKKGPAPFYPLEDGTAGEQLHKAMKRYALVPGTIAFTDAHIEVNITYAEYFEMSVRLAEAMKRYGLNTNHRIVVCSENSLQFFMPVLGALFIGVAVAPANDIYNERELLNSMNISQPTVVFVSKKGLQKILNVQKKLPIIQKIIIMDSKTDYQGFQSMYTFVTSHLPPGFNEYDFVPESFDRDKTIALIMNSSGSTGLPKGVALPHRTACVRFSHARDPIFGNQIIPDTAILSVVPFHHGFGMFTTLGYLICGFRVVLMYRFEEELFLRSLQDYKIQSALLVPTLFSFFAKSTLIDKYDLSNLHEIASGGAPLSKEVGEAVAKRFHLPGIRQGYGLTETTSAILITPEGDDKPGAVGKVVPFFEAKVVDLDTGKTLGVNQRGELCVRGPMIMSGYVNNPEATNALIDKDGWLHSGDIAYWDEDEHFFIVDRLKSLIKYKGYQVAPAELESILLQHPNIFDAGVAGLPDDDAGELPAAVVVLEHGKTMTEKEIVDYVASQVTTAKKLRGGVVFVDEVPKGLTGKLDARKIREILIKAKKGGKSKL
Chain of Thyrotropin receptor (Homo sapiens) (P16473 whole entry, looked up): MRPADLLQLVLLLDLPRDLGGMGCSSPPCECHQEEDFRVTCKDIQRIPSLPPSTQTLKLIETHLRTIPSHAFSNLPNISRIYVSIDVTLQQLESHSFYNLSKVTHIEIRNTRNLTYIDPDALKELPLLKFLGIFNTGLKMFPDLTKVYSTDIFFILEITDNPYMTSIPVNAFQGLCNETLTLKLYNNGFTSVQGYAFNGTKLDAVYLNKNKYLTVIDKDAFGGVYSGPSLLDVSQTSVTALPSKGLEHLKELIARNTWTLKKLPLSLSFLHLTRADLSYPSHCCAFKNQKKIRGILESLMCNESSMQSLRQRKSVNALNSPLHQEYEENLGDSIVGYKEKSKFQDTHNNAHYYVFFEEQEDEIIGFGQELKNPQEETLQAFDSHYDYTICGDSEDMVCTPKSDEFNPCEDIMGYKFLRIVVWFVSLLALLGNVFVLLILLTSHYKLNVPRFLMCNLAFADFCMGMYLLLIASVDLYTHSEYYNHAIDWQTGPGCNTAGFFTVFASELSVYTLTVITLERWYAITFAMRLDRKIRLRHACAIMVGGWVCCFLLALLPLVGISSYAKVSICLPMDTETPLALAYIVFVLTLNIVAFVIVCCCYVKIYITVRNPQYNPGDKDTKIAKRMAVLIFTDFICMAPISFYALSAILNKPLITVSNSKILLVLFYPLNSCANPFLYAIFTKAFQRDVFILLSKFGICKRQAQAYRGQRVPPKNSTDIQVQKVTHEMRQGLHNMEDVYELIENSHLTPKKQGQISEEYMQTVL
Chain of Nuclear receptor subfamily 1 group I member 3 (Homo sapiens) (Q14994 whole entry, looked up): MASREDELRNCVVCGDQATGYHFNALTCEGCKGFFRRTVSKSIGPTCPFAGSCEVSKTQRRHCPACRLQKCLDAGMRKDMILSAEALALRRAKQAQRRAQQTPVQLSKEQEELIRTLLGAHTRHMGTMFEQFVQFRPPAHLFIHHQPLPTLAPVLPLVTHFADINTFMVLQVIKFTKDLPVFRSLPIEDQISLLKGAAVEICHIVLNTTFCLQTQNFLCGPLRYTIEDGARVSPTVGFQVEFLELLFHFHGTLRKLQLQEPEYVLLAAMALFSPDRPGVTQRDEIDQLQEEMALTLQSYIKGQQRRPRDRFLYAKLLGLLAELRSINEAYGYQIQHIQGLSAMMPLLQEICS

Regarding `CNC(=O)C(c1ccccc1)c1ccccc1`, the Potency entry in test [1], in test [4], in test [5], in [6], in [7] and in [9] was “inactive” in each case. Besides, the outcome in test [2], in test [3], in test [8], in test [10], in test [11] and in [12] was inactive. For the same compound, the call in [13] and in test [14] was inactive.

Take `CN(C)CCOCCN(C)CCO`: the Potency entry in [1], in [4], in test [5], in test [6], in test [7] and in test [9] was “inactive” each time. Also, the Potency result in test [15], in [17] and in test [18] was “inactive” in each case. Further, the compound was classed as inactive in test [2], in test [3], in test [8], in test [10], in [16] and in [11]. Besides, the call in test [12], in test [13] and in test [14] was inactive.

Take `O=C(O)c1ccccc1C(=O)OCc1ccccc1`: the Potency entry in test [1], in test [4], in [6], in test [9], in test [19] and in test [17] was “inactive” each time. In addition, the compound was called inactive in test [2], in test [3], in [8], in test [10], in test [12] and in test [13]. The compound was called inactive in [14]. The results for the Potency in test [5] and in [7] were 48.6 µM (active) and 39.9 µM (active), respectively.

Take `CC(=O)OC(C(=O)c1ccccc1)c1ccccc1` (stereo not drawn): the Potency result in [1], in [4], in [5], in test [6], in test [7] and in [9] was “inactive” in each case. Also, the Potency entry in [19] and in test [17] was “inactive” each time. Also, the result in test [2], in [3], in [8], in [10], in test [11] and in test [12] was inactive. The outcome in test [13] and in test [14] was inactive.

On to `C1CCN2C[C@@H]3C[C@@H](CN4CCCC[C@@H]34)[C@H]2C1`, for which the Potency entry in test [1], in test [4], in [5], in test [6], in test [7] and in [9] was “inactive” each time. Also, the Potency result in test [19], in test [17] and in test [18] was “inactive” throughout. Besides, the call in test [2], in test [3], in test [8], in test [16], in test [12] and in test [13] was inactive.

`CCCCOC(=O)[C@@H](C)Oc1ccc(Oc2ccc(C(F)(F)F)cn2)cc1`: the Potency entry in [1], in test [4], in [5], in [6], in test [7] and in test [9] was “inactive” throughout. Further, the Potency entry in test [19] and in test [20] was “inactive” each time. The call in test [2], in [3], in test [8], in test [10], in [12] and in [13] was inactive. In test [14], the compound was called inactive.

For `CO/N=C(/C(=O)N[C@@H]1C(=O)N2C(C(=O)O)=C(Cn3nnc(C)n3)CS[C@H]12)c1csc(N)n1`, the Potency entry in [1], in test [4], in test [5], in test [6], in test [7] and in test [9] was “inactive” each time. In [17], the Potency result is “inactive”. The result in [2], in [3], in [8], in test [10], in test [11] and in test [12] was inactive. For the same compound, the outcome in test [13] and in test [14] was inactive.

For the compound `CCOC(=O)CC#N`, the Potency result in test [1], in [4], in [5], in [6], in test [7] and in test [9] was “inactive” each time. The Potency result in test [17] is “inactive”. Moreover, the call in test [2], in test [3], in [8], in test [10], in [11] and in [12] was inactive. Besides, the compound was classed as inactive in test [13] and in [14].

Values taken from PubChem BioAssay (Tox21).
